Assay [1] is described as follows: reducers of endogenous Her2 protein level, primary screen, SKBR3 breast tumor cells, AlphaScreen, ATP viability (AID 461;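 active = Her2 level under about 52% in both replicate screens, with viability over 70% of control, limit read from the data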;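 for Her2 level: lower value means less Her2 protein in the cells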;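 for viability: percent of carrier control wells set as 100% viability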). Particulars: 18-24 h, measured here: SKBR3 viability, ATP luminescence, at 10 µM.
For assay [2], the target named is Receptor tyrosine-protein kinase erbB-2 (Homo sapiens) (UniProt P04626). The description is as above. Particulars: 18-24 h, at 10 µM, stronger effect = lower value.
Receptor tyrosine-protein kinase erbB-2 (Homo sapiens), sequence (P04626 whole entry, looked up): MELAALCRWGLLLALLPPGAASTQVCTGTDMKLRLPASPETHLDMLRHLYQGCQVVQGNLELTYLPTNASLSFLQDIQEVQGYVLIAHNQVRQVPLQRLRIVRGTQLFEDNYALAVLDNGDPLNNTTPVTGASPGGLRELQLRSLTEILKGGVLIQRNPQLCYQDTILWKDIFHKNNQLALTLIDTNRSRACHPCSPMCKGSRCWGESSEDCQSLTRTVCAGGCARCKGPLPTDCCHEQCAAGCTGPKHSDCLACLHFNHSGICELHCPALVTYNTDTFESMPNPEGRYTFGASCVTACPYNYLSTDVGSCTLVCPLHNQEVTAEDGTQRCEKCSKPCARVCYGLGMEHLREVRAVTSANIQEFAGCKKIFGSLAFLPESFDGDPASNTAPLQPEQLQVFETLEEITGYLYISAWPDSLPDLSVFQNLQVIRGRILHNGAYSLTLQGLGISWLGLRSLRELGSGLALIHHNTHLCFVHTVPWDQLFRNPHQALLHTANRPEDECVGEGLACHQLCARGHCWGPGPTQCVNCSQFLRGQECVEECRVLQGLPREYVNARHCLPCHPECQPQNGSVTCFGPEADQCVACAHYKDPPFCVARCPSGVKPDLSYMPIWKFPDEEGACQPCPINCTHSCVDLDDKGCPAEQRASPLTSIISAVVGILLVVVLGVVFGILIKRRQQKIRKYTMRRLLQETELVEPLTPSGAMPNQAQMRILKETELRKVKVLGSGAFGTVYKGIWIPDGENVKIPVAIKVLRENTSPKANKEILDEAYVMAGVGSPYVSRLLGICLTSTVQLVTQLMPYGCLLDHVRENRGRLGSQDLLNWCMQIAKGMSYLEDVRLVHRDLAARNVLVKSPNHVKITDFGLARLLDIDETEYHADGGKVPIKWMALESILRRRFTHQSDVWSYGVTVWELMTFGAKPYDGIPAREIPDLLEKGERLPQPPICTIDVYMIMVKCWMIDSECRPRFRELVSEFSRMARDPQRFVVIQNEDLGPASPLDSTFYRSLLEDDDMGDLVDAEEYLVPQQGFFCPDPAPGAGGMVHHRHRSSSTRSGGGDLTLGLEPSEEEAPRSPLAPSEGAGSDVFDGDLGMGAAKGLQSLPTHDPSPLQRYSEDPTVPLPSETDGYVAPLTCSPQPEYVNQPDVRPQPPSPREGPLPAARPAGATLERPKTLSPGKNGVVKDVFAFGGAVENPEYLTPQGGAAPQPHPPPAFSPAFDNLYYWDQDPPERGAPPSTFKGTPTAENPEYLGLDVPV
Assay [3] can be described thus: SK-BR-3 cell growth inhibitors, pilot screen, 24 h, human (AID 572;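 active = viability at or below 10% of carrier control in both of two separate runs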;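 note: compound exposure lasted between 18 and 24 h rather than exactly 24 h; 100% = carrier-treated control wells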). As to conditions: SK-BR-3 viability, CellTiter-Glo luminescence, at 10 µM, stronger effect = lower value.
Assay [4] in a line: HUVEC growth inhibition – cell-based, human, primary screen (AID 575;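 active = viability at or below 30% in both replicate assays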;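 note: 100% = median of untreated cell wells with 0.1% DMSO on each plate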). Particulars: HUVEC proliferation, CellTiter-Glo luminescence, 72 h; at 10 µM; stronger effect = lower value.
A short description of assay [5]: growth inhibitors of H69AR lung tumor, primary screen, human, duplicate replicates (AID 580;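 active = viability at or under a set limit in both replicates, limit being median viability minus 3 SD, cut at about 48% in these data, passing the limit was not always enough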;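 note: 100% = mean luminescence of untreated wells and 0% = no signal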). Particulars: H69AR lung tumor cells viability, ATP luminescence, 72 h; at 10 µM; stronger effect = lower value.
The nature of assay [6]: reversal of MRP1-mediated doxorubicin resistance, pilot screen, H69AR cells, doxorubicin co-treatment (AID 601;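 active = viability loss from added drug above about 55%, and viability with drug at most 40%, in both replicates, limit read from the data, passing the limit was not always enough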). Particulars: CellTiter-Glo, 72 h, at 10 µM; for differential viability (reversal): stronger effect = higher value.
Assay [7] can be described thus: 384-well plate pilot, post-Golgi transport modulator project, inhibition of yeast transport mutant growth (AID 636; in the data active = inhibition above about 31%). Particulars: absorbance 615 nm, about 18 h, stronger effect = higher value.
The nature of assay [8]: growth suppression of yeast trafficking mutant, preliminary HTS, modulators of trafficking downstream of Golgi apparatus project, 1536-format plate, OD 615 nm (AID 637; in the data active = inhibition above about 30%). As to conditions: yeast transport mutant growth, absorbance 615 nm, 18 h; stronger effect = higher value.
Assay [9] is described as follows: OD615 S. cerevisiae growth inhibition, permissive medium, pilot counter-assay, permissive growth control for S. cerevisiae lifespan shortening project (AID 705;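 active = growth inhibition above 25% in both replicates, a cutoff set 3 SD above the mean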). Particulars: OD615, 24 h, at 10 µM, stronger effect = higher value.
Assay [10] is described as follows: Restrictive medium S. cerevisiae growth inhibition, OD615, pilot screen of yeast lifespan reduction project, restrictive growth control (AID 706;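 active = growth inhibition above a set limit, 3 SD over mean compound inhibition, in both replicates, cut at about 43% in these data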;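 note: modified DeaD lifespan yeast strain shifted to restrictive glucose medium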). As to conditions: OD615, 48 h, at 10 µM, stronger effect = higher value.
Assay [11] is described as follows: viability gain of MRP-1-high H69AR cells under doxorubicin, pilot screen, MRP-1 activator project, CellTiter-Glo, duplicate (AID 807;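 active = viability increase at or above a cutoff of the median across tested compounds plus 3 SD, cut at about 8.5% in these data, passing the limit was not always enough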;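 note: compound pretreatment 18-22 h then 72 h combined with doxorubicin; 0% = doxorubicin alone and 100% = vehicle without doxorubicin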). Particulars: H69AR viability with doxorubicin, CellTiter-Glo luminescence; at 10 µM; stronger effect = higher value.
A short description of assay [12]: growth suppression of beta-catenin knockout HCT116, pilot screen, human colon tumor cells (AID 823;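 active = cell viability at or below a set limit in both duplicate runs, the limit being the all-compound median minus 4 SD, cut at about 23% in these data, passing the limit was not always enough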;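 note: 0% = wells killed by 20 µM Hyamine and 100% = untreated DMSO cell wells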). Particulars: CellTiter-Glo, 60 h, at 10 µM, stronger effect = lower value.
The nature of assay [13]: growth suppression of PTEN-deleted HCT116, pilot screen, cell-based, HCT116 clonal line, CellTiter-Glo (AID 824;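 active = viability at or below 27.92% in each of two runs, the all-compound median minus 4 SD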;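 note: 0% = 20 µM Hyamine control and 100% = vehicle cell control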). As to conditions: 60 h, at 10 µM, stronger effect = lower value.
A short description of assay [14]: inhibitors of the yeast RAM network, pilot screen, dse1pr::URA3 reporter, 5-FOA selection (AID 869).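 Note: 0% = DMSO wells with no growth and 100% = 10 µM 1-NA-PP1 with full growth; RAM network block rescues cells from 5-FOA so hits raise OD615 growth.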 Particulars: S. cerevisiae dse1pr::URA3 5-FOA growth, OD615, 2 d; at 10 µM; stronger effect = higher value; strain carries analog-sensitive mutant Cbk1 kinase.
Assay [15] in a line: RAM signaling pathway blockade in yeast – S. cerevisiae, Pdr1DBD-CYC8 efflux-inhibited sensitized strain, primary screen (AID 1298;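 active = RAM network inhibition above 8.4% in each of two replicates, 3 SD over the compound average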;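 note: 0% = DMSO untreated cells without growth and 100% = 10 µM 1-NA-PP1 full growth; higher means more yeast growth rescued from 5-FOA killing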). As to conditions: S. cerevisiae cbk1-as DSE1-URA3 strain, 5-FOA growth OD615, 2 d; at 50 µM; stronger effect = higher value.
Setting [16] is: H69AR cells + 2 uM doxorubicin, measured here: viability with 2 uM doxorubicin, stronger effect = lower value.
Where [17] appears, read: H69AR cells, compound alone cytotoxicity.

These results are taken from PubChem BioAssay.

Records with an inconclusive call do not appear. The source made the active and inactive calls.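 Rule for the calls, unless noted: active = inhibition over a set limit, the all-compound mean plus 3 SD, in both replicate runs; inconclusive = over that limit in just one replicate run; inactive = at or under that limit in both runs.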

As to `CCOC(=O)c1oc2c(CN3CCN(C)CC3)c(O)ccc2c(=O)c1-c1ccccc1OC`, the viability in assay [1] was 94%; in [3], 94% (inactive); in [4] it was 99.5% (inactive); in assay [5] it was 93.1% (inactive); in assay [6] (setting [16]), 93.3%; in [6] (setting [17]), 93.1%. Also, the viability in [12] is 103% (inactive); in [13], 94% (inactive). Also, the Her2 level in [2] is 110% (inactive). Further, the differential viability (reversal) in [6] (H69AR cells + 2 uM doxorubicin) is -0.225% (inactive). In addition, the inhibition is 0% (inactive) in assay [7], 0.5% (inactive) in assay [8] and 3.98% (inactive) in assay [14]. Besides, the growth inhibition in assay [9] was -13% (inactive); in assay [10] it was -15.5% (inactive). Besides, the viability increase in [11] is -1.3% (inactive). In addition, the RAM network inhibition in assay [15] was 1.2% (inactive).

Consider `CCOc1ccccc1NC(=O)CSc1nnc(Cc2cccn2C)n1-c1ccc(F)cc1`, for which the viability was 92.5% in assay [1]; 92.5% (inactive) in assay [3]; 97.4% (inactive) in assay [4]; 79.9% (inactive) in assay [5]; 78.6% in [6] (setting [16]); 79.9% in assay [6] (setting [17]). For the same molecule, the viability was 75.5% (inactive) in [12] and 78.2% (inactive) in [13]. The Her2 level in [2] was 78.5% (inactive). For the same molecule, the differential viability (reversal) in [6] (H69AR cells + 2 uM doxorubicin) is 1.24% (inactive). For the same molecule, the inhibition in assay [7] was -1.28% (inactive); in assay [8] it was -1.17% (inactive); in assay [14], 1.11% (inactive). Moreover, the growth inhibition is 5.28% (inactive) in assay [9] and 7.75% (inactive) in assay [10]. Moreover, the viability increase in assay [11] is -5.25% (inactive). The RAM network inhibition in [15] is 4.07% (inactive).

With `Cc1nnc(SCC(=O)Nc2c(Cl)cccc2Cl)[nH]c1=O`, the viability in assay [1] is 104%; in assay [3], 104% (inactive); in assay [4], 99.1% (inactive); in assay [5], 93.9% (inactive); in assay [6] (setting [16]) it was 93.3%; in assay [6] (setting [17]), 93.9%. Also, the viability in assay [12] is 98.7% (inactive); in assay [13] it was 104% (inactive). Also, the Her2 level in [2] is 101% (inactive). The differential viability (reversal) in assay [6] (H69AR cells + 2 uM doxorubicin) was 0.52% (inactive). In addition, the inhibition is -3.73% (inactive) in [7], -2.17% (inactive) in [8] and 1.54% (inactive) in [14]. Also, the growth inhibition in assay [9] was -7.89% (inactive); in assay [10], 7.47% (inactive). Further, the viability increase in assay [11] was 0.15% (inactive). Also, the RAM network inhibition in assay [15] is 4.64% (inactive).

As for `CCN1CCN(C(=O)C2CC(c3ccc(F)cc3)=NO2)CC1` (stereo not given), the viability is 91.5% in assay [1]; 91.5% (inactive) in [3]; 103% (inactive) in [4]; 99.1% (inactive) in [5]; 75.1% in [6] (setting [16]); 99.1% in assay [6] (setting [17]). In addition, the values for the viability in assay [12] and in assay [13] were 95.2% (inactive) and 102% (inactive), respectively. Also, the Her2 level in [2] was 105% (inactive). Also, the differential viability (reversal) in assay [6] (H69AR cells + 2 uM doxorubicin) is 24.1% (inactive). Moreover, the values for the inhibition in assay [7], in assay [8] and in assay [14] were -4.1% (inactive), -6.67% (inactive) and 0.095% (inactive), respectively. Moreover, the growth inhibition in [9] is -3.54% (inactive); in assay [10], 3.61% (inactive). In [11], the viability increase was 0.82% (inactive). Besides, the RAM network inhibition in [15] is 2.03% (inactive).

Take `COc1ccc(-c2nc(CSCC(=O)N3CCN(c4cccc(C)c4)C(C)C3)c(C)o2)cc1OC` (stereo not given): the viability was 102% in assay [1]; 102% (inactive) in [3]; 54.6% (inactive) in assay [4]; 85.7% (inactive) in assay [5]; 91.7% in assay [6] (setting [16]); 85.7% in assay [6] (setting [17]). The viability in assay [12] is 56.9% (inactive); in assay [13], 56.4% (inactive). Further, the Her2 level in [2] is 67.5% (inactive). Besides, in assay [6] (H69AR cells + 2 uM doxorubicin), the differential viability (reversal) is -5.97% (inactive). Further, the inhibition in assay [7] is -2.27% (inactive); in [8], 1.33% (inactive); in assay [14], 1.96% (inactive). For the same molecule, the values for the growth inhibition in assay [9] and in [10] were -4.45% (inactive) and 8.39% (inactive), respectively. For the same molecule, the viability increase in [11] is 0.02% (inactive). Further, the RAM network inhibition in assay [15] was 7.25% (inactive).
